Among the data in paper PMC6212790, “How bacterial xenogeneic silencer rok distinguishes foreign from self DNA in its resident genome” are binding signal values, retold here.

Whole data set: some 33,000 sequences, median “e-score” near -0.037, cut for the highest 2% near 0.34. The entries come from a sample that favours the highest values as a whole.

The target of this test is T1, GST-Rok (full length) (Bacillus subtilis subsp. subtilis str. …, UniProt O34857 1-191).
T1 sequence: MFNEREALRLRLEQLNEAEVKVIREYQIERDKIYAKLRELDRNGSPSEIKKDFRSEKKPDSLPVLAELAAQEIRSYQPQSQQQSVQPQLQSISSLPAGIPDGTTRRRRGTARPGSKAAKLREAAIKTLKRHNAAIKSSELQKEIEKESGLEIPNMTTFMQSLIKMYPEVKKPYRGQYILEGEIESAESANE
In words: protein binding microarray; Rok is a gene silencer of Bacillus subtilis; high values mean tight binding. As to conditions: protein: recombinant; tags: GST (pTH5325, pDEST15-Magic modified); dsDNA, one strand shown. The method in brief: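 Every oligonucleotide joins a 25-mer constant primer to a 35-mer variable part drawn from a de Bruijn sequence of order 10, so each non-palindromic 8-mer appears at least 32 times and each palindromic 8-mer 16 times. The preference for every 8-mer is reported as a unitless, rank-based enrichment score (E-score). This score spans 0.5 for the most favored 8-mer to −0.5 for the most disfavored.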
For the sequence CACTAGTG, the binding signal was 0.0643 E-score. Next, ATATAGTA: 0.456 E-score; TGTAGACA: 0.159 E-score. The result for GAATAGAA reads 0.101 E-score. Turning to AGCTGCTC, the binding signal came to -0.187 E-score. As to AAATAGCA, the binding signal came to 0.0964 E-score. For the sequence GATAACTA, the binding signal is 0.222 E-score. The result for CTTTCTAA reads 0.162 E-score; that for CTTATGTA, 0.111 E-score; that for CGTAGTAA, 0.198 E-score.

Take GTAATAGA: the binding signal worked out at 0.257 E-score. Next, CGCTTTTC: 0.046 E-score; GTATAAAC: 0.16 E-score; GGAAGCTA: 0.285 E-score. Next, ATCGATAA: 0.332 E-score. The result for AACTCAAT reads 0.296 E-score.

Regarding CCATATAC, the binding signal is 0.251 E-score. CGATCTAC: the binding signal stood at 0.371 E-score. Regarding CAACTTAC, the binding signal was 0.216 E-score. As for GTACAACA, the binding signal is 0.0355 E-score. The result for CGGCAACA reads -0.0449 E-score. Next, ATCGATAG: 0.361 E-score; CACTAGAA: 0.224 E-score; AACGGCGC: -0.0478 E-score. The result for ACTAGTAT reads 0.422 E-score.

As for ATACTAGA, the binding signal is 0.349 E-score. Consider GCCTACAA, for which the binding signal was 0.107 E-score. Next, CTATATTA: 0.384 E-score; CTCTAGAC: -0.099 E-score. The result for ATTACTCG reads 0.225 E-score. With AAAGCATT, the binding signal was determined as -0.0355 E-score. Next, CGGTAGTA: 0.342 E-score. The result for ACTAACTA reads 0.348 E-score; that for CGTAGTTA, 0.127 E-score. Regarding ATACATAC, the binding signal is 0.372 E-score. The result for AGGGAATC reads 0.0103 E-score. The result for GCTTCAAC reads 0.127 E-score; that for CAGCTAGA, 0.0847 E-score; that for CTAGCTAA, 0.133 E-score. Next, ATGAATCC: 0.0418 E-score; CTCTACTA: 0.216 E-score; AAGTCCCG: -0.14 E-score. In the case of TGCTAGAA, the binding signal came out at 0.387 E-score. Consider CTATGTTA, for which the binding signal was 0.285 E-score. The result for GAATCTAA reads 0.201 E-score; that for CAGTGTAA, 0.192 E-score. GCTACCAC: the binding signal stood at 0.188 E-score.

Turning to CGACTGAC, the binding signal is 0.00526 E-score. Regarding ATTCGTTA, the binding signal is 0.228 E-score. The result for CGAAACTA reads 0.446 E-score; that for GCCCGTAA, -0.148 E-score; that for GATTCACA, 0.0605 E-score. The result for CTACTGTA reads 0.343 E-score; that for GTAAATAC, 0.352 E-score. AGCCCTAT: the binding signal turned out to be -0.0484 E-score. The result for CTCTCACA reads -0.156 E-score; that for CAAATCTA, 0.377 E-score; that for GTAGTTAA, 0.431 E-score. AGAATCTC: the binding signal was 0.0678 E-score. The result for CTAGTTGA reads 0.226 E-score; that for ACAAAACT, 0.085 E-score.

As to TCCAGTCA, the binding signal was found to be -0.0213 E-score. For CGGTAGGA, the binding signal came out at 0.281 E-score. The result for ATATTATA reads 0.425 E-score; that for AACTTCAC, -0.0432 E-score. Next, CGTACTAG: 0.0856 E-score; GATTGCAA: 0.0926 E-score.

On to CGTAGGCC, for which the binding signal came out at -0.17 E-score. Next, GATCGATA: 0.269 E-score; AATTATAG: 0.381 E-score; AATTTAAG: 0.18 E-score. Next, AAGTATAT: 0.348 E-score; ATATAGTC: 0.25 E-score; CATATAAG: 0.119 E-score.

In the case of ATATATGC, the binding signal stood at 0.338 E-score. The result for CACAAAAC reads 0.0504 E-score; that for ACTCACTA, 0.177 E-score; that for AAGTAGAT, 0.374 E-score. On to ATATTAAA, for which the binding signal was 0.377 E-score. Next, ATCTACAG: 0.26 E-score. The result for ACATGTAT reads 0.167 E-score; that for AGTCCCAT, -0.144 E-score. Turning to GTGTATAA, the binding signal is 0.246 E-score. For the sequence AACGTAGA, the binding signal came to 0.17 E-score. Next, ACATCGAT: 0.166 E-score; AAAATTAC: 0.248 E-score. Next, ATGCTTCG: -0.00471 E-score; ATATCTAG: 0.346 E-score. Next, GTAGATAC: 0.359 E-score; AACCTATA: 0.239 E-score; CGGACTTC: -0.0622 E-score.

Consider GCGATAAA, for which the binding signal amounted to 0.182 E-score. The result for TATAAATA reads 0.397 E-score; that for CAGTCCAA, -0.0763 E-score; that for ACATACTA, 0.361 E-score. The result for ACATGCTA reads 0.365 E-score. Turning to CGTAAAAA, the binding signal came out at 0.0957 E-score. ATAACTAG: the binding signal worked out at 0.243 E-score. Next, ATAAACTA: 0.361 E-score; TAGCTTCA: 0.13 E-score. Consider TAGGTAGA, for which the binding signal came out at 0.361 E-score.

As for CGTAGTCC, the binding signal turned out to be -0.0635 E-score.

For ACCGATCC, the binding signal came to -0.198 E-score. The result for ACTATATC reads 0.331 E-score. Next, CACTAATA: 0.277 E-score. The result for TACGTATA reads 0.35 E-score; that for CCGAATTA, 0.235 E-score. For AGATATTA, the binding signal turned out to be 0.404 E-score. The result for GTAATCCA reads 0.00713 E-score. The result for AATAGTAG reads 0.469 E-score; that for CGAGCCAC, -0.119 E-score.

Take AGTGTTAG: the binding signal was 0.118 E-score. The result for AGGTAGTG reads 0.0916 E-score.

In the case of ACGATATA, the binding signal is 0.298 E-score. The result for AATGACAA reads 0.16 E-score. The result for AGATTACG reads 0.17 E-score; that for GCAAACAA, -0.152 E-score; that for GGTATAGA, 0.222 E-score.

On to TCAACCAA, for which the binding signal is -0.0239 E-score. Next, GAATACTA: 0.295 E-score; AAAGCCTG: -0.18 E-score; AGTAGTAG: 0.349 E-score. The result for CAACTAAA reads 0.249 E-score. The result for AAAATACC reads 0.373 E-score; that for ACATCATC, -0.0524 E-score.

Consider AAATATGC, for which the binding signal is 0.223 E-score. The result for AGGAAGTA reads 0.0966 E-score; that for ATTAGTAG, 0.321 E-score; that for ACTAAATA, 0.3 E-score. Next, ATTTACTG: 0.287 E-score; ATGATTGA: 0.0352 E-score. The result for AAGCGTCG reads -0.184 E-score; that for GCATAGGC, -0.0277 E-score. In the case of AACGACAG, the binding signal came out at 0.0268 E-score.

Consider TCTATTCA, for which the binding signal amounted to 0.0926 E-score. TATGGGCA: the binding signal was determined as -0.0796 E-score. GTATTTGA: the binding signal came out at 0.0869 E-score. The result for ACAACTCA reads 0.097 E-score; that for AACAGGCG, -0.0571 E-score. CGAAACTC: the binding signal came out at -0.0462 E-score. Next, AGAAAACC: -0.176 E-score. The result for AAAATAGC reads 0.179 E-score; that for GTTGGTTA, 0.26 E-score. The result for AGTTATGG reads 0.209 E-score.

For the sequence GCTGGAGA, the binding signal was found to be -0.105 E-score. For AAATAGCG, the binding signal is 0.0843 E-score. AGCTATAG: the binding signal is 0.283 E-score.

In the case of CTCTAGCA, the binding signal is -0.115 E-score.

In the case of CTCTAAAC, the binding signal is 0.0676 E-score.

Consider AATCTAGG, for which the binding signal came to 0.231 E-score. The result for TACAAATA reads 0.375 E-score; that for GGATCTTA, 0.0165 E-score; that for AGTAAAAG, 0.19 E-score. On to AAAATATA, for which the binding signal turned out to be 0.417 E-score. Turning to ATAGTTCC, the binding signal is 0.135 E-score.

Take AGTTAGGG: the binding signal worked out at -0.0305 E-score.

AATATAGT: the binding signal came to 0.359 E-score.

On to GCAACCAC, for which the binding signal came out at 0.0207 E-score. The result for TAGATATA reads 0.339 E-score. The result for CTATTAAA reads 0.116 E-score; that for CTACCTAA, 0.22 E-score; that for ATATAAAC, 0.262 E-score. The result for CTAGTATC reads 0.241 E-score. Consider AGGAATTC, for which the binding signal turned out to be -0.159 E-score. The result for ATGTAGTC reads 0.162 E-score. The result for GATTCTAC reads 0.393 E-score; that for AAATATTA, 0.305 E-score. The result for CATGTACA reads 0.317 E-score. In the case of GATAAATA, the binding signal came out at 0.313 E-score. As to AGGTGTCA, the binding signal is -0.0859 E-score.

Take GAGATTGA: the binding signal came out at 0.0297 E-score. Next, AGTAAGGA: -0.0123 E-score.
